UBC9 SUMO inh: SUMOylation inhibition. HTRF SUMOylation assay, SAE1/SAE2 + UBC9, in vitro. 290,000 tested, 0.36% active. inhibition, % at 35 µM. AID 2006. P63279; in the data active = inhibition above about 50%, passing the limit was not always enough
SIRT5 inh: inhibitors of human sirtuin-5 desuccinylase; Q9NXA8; Purified SirT5, succinyl-peptide AMC, trypsin-coupled fluorescence; inhibition, % at 15 µM; 330,000 tested, 1.1% active; AID 652115; in the data active = inhibition above about 15%
CASP6 VEID inh: blocks human caspase-6 cleavage activity; purified caspase-6, Z-VEID-R110 cleavage fluorescence; inhibition, % at 12.5 µM; 350,000 tested, 0.53% active; AID 686996;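 active = mean inhibition across replicates at least about 35%, with every replicate also reaching that limit, limit read from the data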
NSD2 inh: blocks human histone methyltransferase NSD2 | NSD2 peptide methylation, AlphaScreen, 120 min | inhibition, % at 12.5 µM | O96028 | 310,000 tested, 0.54% active; in the data active = inhibition above about 50%
Target sequence (O96028 whole entry, looked up): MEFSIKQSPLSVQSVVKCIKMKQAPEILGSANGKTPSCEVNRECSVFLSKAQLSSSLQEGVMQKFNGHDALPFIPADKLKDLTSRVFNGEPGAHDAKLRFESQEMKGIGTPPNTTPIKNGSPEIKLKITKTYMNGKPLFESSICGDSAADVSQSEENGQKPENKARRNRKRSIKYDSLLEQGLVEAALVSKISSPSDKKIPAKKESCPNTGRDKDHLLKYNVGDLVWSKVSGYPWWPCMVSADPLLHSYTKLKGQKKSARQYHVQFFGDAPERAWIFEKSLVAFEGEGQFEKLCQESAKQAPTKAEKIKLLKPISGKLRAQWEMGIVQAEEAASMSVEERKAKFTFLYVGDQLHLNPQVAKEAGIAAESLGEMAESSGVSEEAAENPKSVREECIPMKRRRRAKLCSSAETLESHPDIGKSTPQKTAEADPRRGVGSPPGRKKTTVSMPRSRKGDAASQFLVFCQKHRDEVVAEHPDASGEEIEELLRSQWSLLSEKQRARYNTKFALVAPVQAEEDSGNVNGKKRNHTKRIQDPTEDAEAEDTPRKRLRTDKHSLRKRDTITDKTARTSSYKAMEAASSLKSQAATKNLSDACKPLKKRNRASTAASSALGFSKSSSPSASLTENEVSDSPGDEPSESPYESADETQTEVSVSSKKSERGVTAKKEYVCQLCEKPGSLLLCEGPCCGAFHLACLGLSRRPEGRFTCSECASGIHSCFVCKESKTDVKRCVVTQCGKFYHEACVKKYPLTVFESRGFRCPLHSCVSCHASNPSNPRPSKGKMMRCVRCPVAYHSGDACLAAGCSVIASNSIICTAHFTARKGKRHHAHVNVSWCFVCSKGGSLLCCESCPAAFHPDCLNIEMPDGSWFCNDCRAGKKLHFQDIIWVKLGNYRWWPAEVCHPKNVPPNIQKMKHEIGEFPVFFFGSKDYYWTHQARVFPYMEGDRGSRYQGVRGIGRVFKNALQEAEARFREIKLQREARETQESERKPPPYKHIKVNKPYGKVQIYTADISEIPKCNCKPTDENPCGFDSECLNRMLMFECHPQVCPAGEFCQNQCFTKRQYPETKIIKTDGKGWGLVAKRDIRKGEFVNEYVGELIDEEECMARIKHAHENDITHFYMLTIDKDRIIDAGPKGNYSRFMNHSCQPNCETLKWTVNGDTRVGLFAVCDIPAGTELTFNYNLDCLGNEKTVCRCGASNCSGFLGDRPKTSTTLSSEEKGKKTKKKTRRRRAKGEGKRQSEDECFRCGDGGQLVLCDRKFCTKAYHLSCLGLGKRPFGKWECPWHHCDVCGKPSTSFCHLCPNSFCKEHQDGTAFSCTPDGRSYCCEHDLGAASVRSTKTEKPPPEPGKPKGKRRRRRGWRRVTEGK
Of the large screens only hits and unclear results are named; the others gave an inactive call. Sampled rows, rich in hits. Any-hit rate of the full collection: about 1.6%.

C[C@@H]1CCCCO[C@H](CN(C)C(=O)c2ccccc2)[C@H](C)CN([C@@H](C)CO)C(=O)c2cc(NC(=O)NC3CCCCC3)ccc2O1	none (no result: UBC9 SUMO inh, NSD2 inh)
COc1ccccc1S(=O)(=O)N[C@@H]1CC[C@@H](CCNC(=O)C2CCOCC2)O[C@@H]1CO	none (no result: UBC9 SUMO inh, NSD2 inh)
O=C(N[C@@H]1C=C[C@@H](CC(=O)N2CCc3ccccc3C2)O[C@@H]1CO)C1CCOCC1	none (no result: UBC9 SUMO inh, NSD2 inh)
Cc1cc(F)ccc1NC(=O)C1CSC2(C)CCC(=O)N12 (configuration not stated)	SIRT5 inh 18 (no result: UBC9 SUMO inh)
NS(=O)(=O)c1ccc(Cl)c(C(=O)Nc2ccccc2[N+](=O)[O-])c1	SIRT5 inh 18
C[C@H](CO)N1C[C@H](C)[C@H](CN(C)Cc2cccc(C(=O)O)c2)OCc2ccccc2-c2c(n(C)c3ccccc23)C1=O	none (no result: UBC9 SUMO inh, NSD2 inh)
O=C(N[C@H]1CC[C@H](CCn2cc(C3(O)CCCC3)nn2)O[C@@H]1CO)c1ccccc1F	none (no result: UBC9 SUMO inh, NSD2 inh)
CNC(=O)C1CC(=O)N(c2ccc(OCC(=O)NCc3ccccc3)cc2)C1 (configuration not stated)	SIRT5 inh 25
Cn1ccsc1=NC(=O)c1ccc([N+](=O)[O-])o1	CASP6 VEID inh 49
COC(=O)[C@@H]1[C@@H](CO)[C@@H]2Cn3c(ccc(-c4ccncc4)c3=O)[C@@H]2N1Cc1cccc(F)c1	none (no result: UBC9 SUMO inh, NSD2 inh)
CC(=O)NC(c1ccc(C(C)C)cc1)c1ccc2cccnc2c1O (configuration not stated)	UBC9 SUMO inh 56
CN1c2ccc(C3=CCCCC3)cc2[C@@H]2[C@@H](CCN2C(=O)C2CC2)[C@@H]1CO	none (no result: UBC9 SUMO inh, NSD2 inh)
O=C(c1ccccc1)c1ccc2nc(-c3ccco3)c(-c3ccco3)nc2c1	UBC9 SUMO inh 95
CC1CCCC(NC(=O)COC(=O)c2ccc([N+](=O)[O-])s2)C1C (configuration not stated)	CASP6 VEID inh 57 (no result: UBC9 SUMO inh)
Cc1cccc(-c2ccc([C@H]3[C@@H](CO)N4C(=O)CN(C(=O)c5ccc6c(c5)OCO6)C[C@@H]34)cc2)c1	none (no result: UBC9 SUMO inh, NSD2 inh)
Cc1ccc(S(=O)(=O)N2CCCCC2)cc1C(=O)N(C)CC(=O)Nc1ccc(Cl)c(C(F)(F)F)c1	none
Cc1ccc(NC(=O)C(c2ccccc2)N2CCN(CC(=O)N3CCOCC3)CC2)cc1Cl (configuration not stated)	CASP6 VEID inh 47 (no result: UBC9 SUMO inh)
C=CCC1=C/C(=C\c2c(N)n3nc(CC(=O)N4CCCC4)sc3nc2=O)C=C(OC)C1=O	SIRT5 inh 20
Cc1c([N+](=O)[O-])cc(C(=O)Nc2ccc(NC(=O)c3ccco3)cc2)cc1[N+](=O)[O-]	SIRT5 inh 19
O=C(O)CCC(=O)N1N=C(c2ccco2)CC1c1cccs1 (configuration not stated)	none
C[C@H]1CN([C@@H](C)CO)C(=O)c2c(c3ccccc3n2C)-c2ccccc2CO[C@@H]1CN(C)Cc1cccc(F)c1	SIRT5 inh 18 (no result: UBC9 SUMO inh, NSD2 inh)
C/C=C/c1ccc2c(c1)O[C@@H](CN(C)C(=O)COC)[C@@H](C)CN([C@H](C)CO)S2(=O)=O	none (no result: UBC9 SUMO inh, NSD2 inh)
Cc1occc1C(=O)NCc1ccco1	CASP6 VEID inh 41
Cc1ccccc1S(=O)(=O)N(C)C[C@H]1OCc2ccccc2-c2c(n(C)c3ccccc23)C(=O)N([C@@H](C)CO)C[C@@H]1C	SIRT5 inh 22 (no result: UBC9 SUMO inh, NSD2 inh)
C[C@@H]1CN([C@H](C)CO)C(=O)c2c(c3ccccc3n2C)-c2ccccc2CO[C@H]1CN(C)Cc1cccc(O)c1	none (no result: UBC9 SUMO inh, NSD2 inh)
COc1ccccc1NC(=O)N[C@H]1CC[C@@H](CCNS(=O)(=O)c2ccc(F)cc2)O[C@@H]1CO	SIRT5 inh 19 (no result: UBC9 SUMO inh, NSD2 inh)
C[C@@H]1CN([C@H](C)CO)C(=O)c2cc(NC(=O)CCC(F)(F)F)ccc2O[C@@H](C)CCCCO[C@H]1CN(C)C(=O)c1ccccc1	none (no result: UBC9 SUMO inh, NSD2 inh)
C[C@@H]1CN([C@@H](C)CO)S(=O)(=O)c2ccc(C#Cc3ccc(F)cc3)cc2O[C@@H]1CN(C)C(=O)NC1CCCCC1	SIRT5 inh 16 (no result: UBC9 SUMO inh, NSD2 inh)
CCC(=O)N1C[C@H](C)[C@@H](OC)CN(C)C(=O)c2cc(NC(=O)NC(C)C)ccc2OC[C@H]1C	none (no result: UBC9 SUMO inh, NSD2 inh)
CCOC(=O)COc1ccc(Br)cc1/C=C\c1[nH]c(=O)[nH]c(=O)c1[N+](=O)[O-]	CASP6 VEID inh 56
CCCC#Cc1ccc([C@H]2[C@H]3CN(C(=O)NCCC)CC(=O)N3[C@H]2CO)cc1	none (no result: UBC9 SUMO inh, NSD2 inh)
Cc1ccc(-n2[nH]c(C)c(/C=N/Nc3ccc([N+](=O)[O-])cc3[N+](=O)[O-])c2=O)cc1C	NSD2 inh 62 (no result: SIRT5 inh, CASP6 VEID inh)
Cc1ccc(S(=O)(=O)Nc2ccc3c(c2)C(=O)N([C@@H](C)CO)C[C@H](C)[C@H](CN(C)S(=O)(=O)c2cccs2)O3)cc1	none (no result: UBC9 SUMO inh, NSD2 inh)
C[C@@H]1CN([C@@H](C)CO)C(=O)c2cc(-c3cccnc3)cnc2O[C@H]1CN(C)C(=O)Nc1ccc(C(F)(F)F)cc1	none (no result: UBC9 SUMO inh, NSD2 inh)
O=C(Nc1nc(-c2ccco2)c(-c2ccco2)s1)c1c(F)cccc1Cl	CASP6 VEID inh 75 (no result: UBC9 SUMO inh)
C[C@@H]1CN([C@@H](C)CO)C(=O)Cc2cc(NS(=O)(=O)c3ccc(F)cc3)ccc2O[C@H]1CN(C)Cc1ccc(C(F)(F)F)cc1	SIRT5 inh 36 (no result: UBC9 SUMO inh, NSD2 inh)
NS(=O)(=O)c1ccc(CCNC(=O)c2ccc(C#CC3(O)CCCCC3)cc2)cc1	SIRT5 inh 112
CC1(C)CCC(=NNC(N)=S)CC1	none (no result: UBC9 SUMO inh, SIRT5 inh)
CN(CC(=O)Nc1ccc(Cl)c(C(F)(F)F)c1)C(=O)c1cc(=O)[nH]c2ccccc12	none (no result: UBC9 SUMO inh)
CC1CCCCN1CCCNC(=O)Cn1c(=O)c2cccn2c2ccccc21 (configuration not stated)	SIRT5 inh 21
Oc1c(Br)cc(/C=N/n2c(-c3ccccc3)n[nH]c2=S)c(Br)c1O	UBC9 SUMO inh 55 (no result: SIRT5 inh, CASP6 VEID inh, NSD2 inh)
COC(=O)c1c(NC(C)=O)sc2c1CCN(Cc1ccccc1)C2	SIRT5 inh 18 (no result: NSD2 inh)
CCC1CCCCN1CCCNC(=O)Cn1c(=O)c2cccn2c2ccccc21 (configuration not stated)	none
O=C(NCCc1ccccc1)c1cccc2c(-c3ccc(F)c(F)c3)coc12	CASP6 VEID inh 45 (no result: UBC9 SUMO inh)
CCc1nnc(NC(=O)CSc2ccc(-c3ccco3)nn2)s1	none (no result: NSD2 inh)
C[C@@H]1CN([C@H](C)CO)C(=O)Cc2cc(NC(=O)CCCN(C)C)ccc2O[C@@H]1CN(C)Cc1ccc(-c2ccccc2)cc1	SIRT5 inh 99 (no result: UBC9 SUMO inh, NSD2 inh)
COc1ccccc1NC(=O)N[C@H]1CC[C@H](CCNC(=O)c2ccc3c(c2)OCO3)O[C@@H]1CO	SIRT5 inh 19 (no result: UBC9 SUMO inh, NSD2 inh)
C/C=C/c1ccc([C@@H]2[C@H](CO)N[C@H]2CN(CC)C(=O)CN2CCOCC2)cc1	none (no result: UBC9 SUMO inh, CASP6 VEID inh, NSD2 inh)
COc1cc(C2c3c([nH]c(=O)[nH]c3=O)Nc3ccc4ccccc4c32)ccc1O (configuration not stated)	none
C=CCc1cc(OC)ccc1OCCN1CC(C)OC(C)C1 (configuration not stated)	SIRT5 inh 102
Cc1ccc(NC(=O)CN2C(=O)S/C(=C/c3ccc(-c4cc(C(=O)O)ccc4C)o3)C2=O)cc1C	UBC9 SUMO inh 84 (no result: SIRT5 inh, CASP6 VEID inh)
O=C(O)CSc1c2c(nc3cc(C(=O)Nc4cccc(C(F)(F)F)c4)ccc13)CCC2	CASP6 VEID inh 79
CO[C@@H]1CN(C)C(=O)c2ccc(NC(=O)Cc3ccccc3)cc2OC[C@H](C)N(C(=O)c2ccccc2F)C[C@H]1C	none (no result: UBC9 SUMO inh, CASP6 VEID inh, NSD2 inh)
CCCOc1ccc(N/C=C/C(=O)c2ccc(OC)c(OC)c2)cc1	SIRT5 inh 17
C[C@H](CO)N1C[C@H](C)[C@H](CN(C)S(=O)(=O)c2cn(C)cn2)Oc2ccc(NS(=O)(=O)c3ccccc3)cc2CC1=O	none (no result: UBC9 SUMO inh, NSD2 inh)
O=C1Nc2ccccc2C(=O)N2[C@H](c3ccccc3)[C@@H]3C(=O)N(Cc4ccccc4)C(=O)[C@@H]3[C@H]12	SIRT5 inh 16 (no result: NSD2 inh)
CC(=O)N(C)C[C@@H]1Oc2cc(C#Cc3ccccn3)ccc2S(=O)(=O)N([C@@H](C)CO)C[C@H]1C	none (no result: UBC9 SUMO inh, NSD2 inh)
COc1ccc(OC)c(S(=O)(=O)NCC(c2cccs2)N2CCc3ccccc3C2)c1 (configuration not stated)	CASP6 VEID inh 72 (no result: UBC9 SUMO inh)
